# Laboratory results as given in the supplement of paper PMC8728848.
# The entries come from a sample that favours the strongest signals as a whole.
# Tests used:
# Test in all cases: glycan array binding signal (z-score within array); higher = stronger binding
# Details in all cases: glycan notation: IUPAC condensed, linker removed
# [1] = biological target: Fuc(a1-2)Gal(b1-3)GalNAc(b1-3)Gal(a1-4)Gal(b1-4)Glc
# Summary of the method: (§1)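 Columns mapping to the same glycan were averaged after glycan names were converted to IUPAC-condensed notation. The data come from 3228 arrays in the Consortium for Functional Glycomics database, limited to those with an available protein sequence. Binding is reported as a within-array Z-score averaged across arrays of one protein sequence and across linkers.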
# [2] = biological target: Fuc(a1-2)Gal(b1-3)GlcNAc(b1-3)[Fuc(a1-3)[Gal(b1-4)]GlcNAc(b1-6)]Gal(b1-4)Glc
# Summary of the method: as §1
# [3] = biological target: Fuc(a1-2)Gal(b1-3)[Fuc(a1-4)]GlcNAc(b1-2)Man(a1-3)[Fuc(a1-2)Gal(b1-3)[Fuc(a1-4)]GlcNAc(b1-2)Man(a1-6)]Man(b1-4)GlcNAc(b1-4)GlcNAc
# Summary of the method: as §1
# [4] = biological target: Fuc(a1-2)Gal(b1-3)[Fuc(a1-4)]GlcNAc(b1-3)[Fuc(a1-3)[Gal(b1-4)]GlcNAc(b1-6)]Gal(b1-4)Glc
# Summary of the method: as §1
# [5] = biological target: Fuc(a1-2)Gal(b1-4)[Fuc(a1-3)]GlcNAc(b1-2)[Fuc(a1-2)Gal(b1-4)[Fuc(a1-3)]GlcNAc(b1-4)]Man(a1-3)[Fuc(a1-2)Gal(b1-4)[Fuc(a1-3)]GlcNAc(b1-2)Man(a1-6)]Man(b1-4)GlcNAc(b1-4)GlcNAc
# Summary of the method: as §1
# [6] = biological target: Fuc(a1-2)[GalNAc(a1-3)]Gal(b1-3)GlcNAc(b1-2)Man(a1-3)[Fuc(a1-2)[GalNAc(a1-3)]Gal(b1-3)GlcNAc(b1-2)Man(a1-6)]Man(b1-4)GlcNAc(b1-4)[Fuc(a1-6)]GlcNAc
# Summary of the method: as §1
# [7] = biological target: Fuc(a1-2)[GalNAc(a1-3)]Gal(b1-3)GlcNAc(b1-3)GalNAc
# Summary of the method: as §1
# [8] = biological target: Fuc(a1-2)[GalNAc(a1-3)]Gal(b1-4)GlcNAc(b1-3)Gal(b1-4)GlcNAc(b1-3)Gal(b1-4)GlcNAc
# Summary of the method: as §1
# [9] = biological target: Gal(a1-3)Gal(b1-4)GlcNAc(b1-3)GalNAc
# Summary of the method: as §1
# [10] = biological target: Gal(a1-3)Gal(b1-4)[Fuc(a1-3)]GlcNAc(b1-2)Man(a1-3)[Gal(a1-3)Gal(b1-4)[Fuc(a1-3)]GlcNAc(b1-2)Man(a1-6)]Man(b1-4)GlcNAc(b1-4)GlcNAc
# Summary of the method: as §1
# [11] = biological target: Gal(a1-4)Gal(b1-4)GlcNAc(b1-3)Gal(b1-4)Glc
# Summary of the method: as §1
# [12] = biological target: Gal(b1-2)Gal
# Summary of the method: as §1
# [13] = biological target: Gal(b1-3)Gal(b1-4)GlcNAc
# Summary of the method: as §1
# [14] = biological target: Gal(b1-3)GlcNAc(b1-3)Gal(b1-4)Glc
# Summary of the method: as §1
# [15] = biological target: Gal(b1-3)GlcNAc(b1-3)Gal(b1-4)GlcNAc
# Summary of the method: as §1
# [16] = biological target: Gal(b1-3)[Fuc(a1-4)]GlcNAc(b1-2)Man(a1-3)[Gal(b1-3)[Fuc(a1-4)]GlcNAc(b1-2)Man(a1-6)]Man(b1-4)GlcNAc(b1-4)GlcNAc
# Summary of the method: as §1
# [17] = biological target: Gal(b1-3)[Neu5Ac(a2-6)]GalNAc
# Summary of the method: as §1
# [18] = biological target: Gal(b1-4)GlcNAc
# Summary of the method: as §1
# [19] = biological target: Gal(b1-4)GlcNAc(b1-2)Man(a1-3)[Gal(b1-4)GlcNAc(b1-2)Man(a1-6)]Man(b1-4)GlcNAc(b1-4)GlcNAc
# Summary of the method: as §1
# [20] = biological target: Gal(b1-4)GlcNAc(b1-3)Gal(b1-4)Glc
# Summary of the method: as §1
# [21] = biological target: Gal(b1-4)GlcNAc(b1-3)[GlcNAc(b1-6)]Gal(b1-4)GlcNAc
# Summary of the method: as §1
# [22] = biological target: Gal(b1-4)GlcNAc(b1-6)Gal(b1-4)GlcNAc(b1-6)GalNAc
# Summary of the method: as §1
# [23] = biological target: Gal3S(b1-3)GalNAc
# Summary of the method: as §1
# [24] = biological target: GalNAc(b1-3)Gal(a1-4)Gal(b1-4)GlcNAc(b1-3)Gal(b1-4)Glc
# Summary of the method: as §1
# [25] = biological target: GalNAc(b1-3)GalNAc
# Summary of the method: as §1
# [26] = biological target: Glc(a1-4)Glc
# Summary of the method: as §1
# [27] = biological target: GlcNAc(a1-4)Gal(b1-3)GlcNAc
# Summary of the method: as §1
# [28] = biological target: GlcNAc(a1-4)Gal(b1-4)GlcNAc(b1-3)Gal(b1-4)GlcNAc
# Summary of the method: as §1
# [29] = biological target: GlcNAc(a1-6)Gal(b1-4)GlcNAc
# Summary of the method: as §1
# [30] = biological target: GlcNAc(b1-2)Man(a1-3)[GlcNAc(b1-2)Man(a1-6)]Man(b1-4)GlcNAc(b1-4)[Fuc(a1-6)]GlcNAc
# Summary of the method: as §1
# [31] = biological target: GlcNAc(b1-3)Gal
# Summary of the method: as §1
# [32] = biological target: GlcNAc(b1-3)Gal(b1-4)Glc
# Summary of the method: as §1
# [33] = biological target: GlcNAc(b1-3)Gal(b1-4)GlcNAc
# Summary of the method: as §1
# [34] = biological target: GlcNAc(b1-3)[GlcNAc(b1-6)]Gal(b1-4)GlcNAc
# Summary of the method: as §1
# [35] = biological target: GlcNAc(b1-3)[GlcNAc(b1-6)]GlcNAc(b1-4)GlcNAc
# Summary of the method: as §1
# [36] = biological target: GlcNAc3Prop(b1-4)GlcNAc
# Summary of the method: as §1
# [37] = biological target: Neu5Ac(a2-3)Gal(b1-4)GlcNAc(b1-3)Gal
# Summary of the method: as §1
# [38] = biological target: Neu5Ac(a2-3)Gal(b1-4)[Fuc(a1-3)]GlcNAc6S
# Summary of the method: as §1
# [39] = biological target: Neu5Ac(a2-3)Gal6S(b1-4)GlcNAc
# Summary of the method: as §1
# [40] = biological target: Neu5Ac(a2-3)Gal6S(b1-4)[Fuc(a1-3)]GlcNAc
# Summary of the method: as §1
# [41] = biological target: Neu5Ac(a2-3)[GalNAc(b1-4)]Gal(b1-4)Glc
# Summary of the method: as §1
# [42] = biological target: Neu5Ac(a2-3)[GalNAc(b1-4)]Gal(b1-4)GlcNAc
# Summary of the method: as §1
# [43] = biological target: Neu5Ac(a2-6)Gal(b1-4)GlcNAc(b1-2)Man(a1-3)Man(b1-4)GlcNAc(b1-4)GlcNAc
# Summary of the method: as §1
# [44] = biological target: Neu5Ac(a2-6)Gal(b1-4)GlcNAc(b1-2)Man(a1-6)Man(b1-4)GlcNAc(b1-4)GlcNAc
# Summary of the method: as §1
# [45] = biological target: Neu5Ac(a2-8)Neu5Ac(a2-8)Neu5Ac
# Summary of the method: as §1
# [46] = biological target: Neu5Ac(b1-6)GalNAc
# Summary of the method: as §1
binder,measurement,setting,value
"F17aG (Escherichia coli), Q99003 (protein) MTNFYKVFLAVFILVCCNISQAAVSFIGSTENDVGPSLGSYSRTHAMDNLPFVYDTRNKIGYQNANVWHISKGFCVGLDGKVDLPVVGSLDGQSIYGLTEEVGLLIWMGDTKYSRGTAMSGNSWENVFSGWCVGANTASTQGLSVRVTPVILKRNSSARYSVQKTSIGSIRMRPYNGSSAGSVQTTVNFSLNPFTLNDTVTSCRLLTPSAVNVSLAAISAGQLPSSGDEVVAGTTSLKLQCDAGVTVWATLTDATTPSNRSDILTLTGASTATGVGLRIYKNTDSTPLKFGPDSPVKGNENQWQLSTGTETSPSVRLYVKYVNTGEGINPGTVNGISTFTFSYQ",glycan array binding signal (z-score),[1],-0.23
same,glycan array binding signal (z-score),[2],-0.148
same,glycan array binding signal (z-score),[3],-0.169
same,glycan array binding signal (z-score),[4],-0.139
same,glycan array binding signal (z-score),[5],-0.163
same,glycan array binding signal (z-score),[6],-0.143
same,glycan array binding signal (z-score),[7],-0.113
same,glycan array binding signal (z-score),[8],0.023
same,glycan array binding signal (z-score),[9],-0.168
same,glycan array binding signal (z-score),[10],-0.157
same,glycan array binding signal (z-score),[11],-0.154
same,glycan array binding signal (z-score),[12],-0.25
same,glycan array binding signal (z-score),[13],-0.151
same,glycan array binding signal (z-score),[14],-0.252
same,glycan array binding signal (z-score),[15],-0.236
same,glycan array binding signal (z-score),[16],-0.119
same,glycan array binding signal (z-score),[17],-0.205
same,glycan array binding signal (z-score),[18],-0.14
same,glycan array binding signal (z-score),[19],-0.254
same,glycan array binding signal (z-score),[20],-0.147
same,glycan array binding signal (z-score),[21],1.53
same,glycan array binding signal (z-score),[22],-0.312
same,glycan array binding signal (z-score),[23],-0.244
same,glycan array binding signal (z-score),[24],-0.179
same,glycan array binding signal (z-score),[25],1.69
same,glycan array binding signal (z-score),[26],-0.243
same,glycan array binding signal (z-score),[27],-0.089
same,glycan array binding signal (z-score),[28],-0.182
same,glycan array binding signal (z-score),[29],-0.243
same,glycan array binding signal (z-score),[30],-0.17
same,glycan array binding signal (z-score),[31],3.9
same,glycan array binding signal (z-score),[32],8.79
same,glycan array binding signal (z-score),[33],4.77
same,glycan array binding signal (z-score),[34],5.68
same,glycan array binding signal (z-score),[35],2.15
same,glycan array binding signal (z-score),[36],11.7
same,glycan array binding signal (z-score),[37],-0.158
same,glycan array binding signal (z-score),[38],0.084
same,glycan array binding signal (z-score),[39],-0.233
same,glycan array binding signal (z-score),[40],-0.245
same,glycan array binding signal (z-score),[41],0.025
same,glycan array binding signal (z-score),[42],-0.241
same,glycan array binding signal (z-score),[43],-0.177
same,glycan array binding signal (z-score),[44],-0.167
same,glycan array binding signal (z-score),[45],-0.234
same,glycan array binding signal (z-score),[46],-0.34
